RXFP1 ag: RXFP1 (human) receptor agonism; Q9HBX9; HEK293T-RXFP1 cAMP TR-FRET, 30 min; response scale: percent of porcine relaxin response, buffer zero; Potency, µM (series often up to 57.5 µM), most hits filed as activators; 370,000 tested, 0.3% active; AID 2676; active = well fitted activation curve with a large enough effect; inconclusive = small, poorly fitted or top-dose-only effect; note: nearly all actives have a fitted effect of over 60% in size
Target sequence (Q9HBX9 whole entry, looked up): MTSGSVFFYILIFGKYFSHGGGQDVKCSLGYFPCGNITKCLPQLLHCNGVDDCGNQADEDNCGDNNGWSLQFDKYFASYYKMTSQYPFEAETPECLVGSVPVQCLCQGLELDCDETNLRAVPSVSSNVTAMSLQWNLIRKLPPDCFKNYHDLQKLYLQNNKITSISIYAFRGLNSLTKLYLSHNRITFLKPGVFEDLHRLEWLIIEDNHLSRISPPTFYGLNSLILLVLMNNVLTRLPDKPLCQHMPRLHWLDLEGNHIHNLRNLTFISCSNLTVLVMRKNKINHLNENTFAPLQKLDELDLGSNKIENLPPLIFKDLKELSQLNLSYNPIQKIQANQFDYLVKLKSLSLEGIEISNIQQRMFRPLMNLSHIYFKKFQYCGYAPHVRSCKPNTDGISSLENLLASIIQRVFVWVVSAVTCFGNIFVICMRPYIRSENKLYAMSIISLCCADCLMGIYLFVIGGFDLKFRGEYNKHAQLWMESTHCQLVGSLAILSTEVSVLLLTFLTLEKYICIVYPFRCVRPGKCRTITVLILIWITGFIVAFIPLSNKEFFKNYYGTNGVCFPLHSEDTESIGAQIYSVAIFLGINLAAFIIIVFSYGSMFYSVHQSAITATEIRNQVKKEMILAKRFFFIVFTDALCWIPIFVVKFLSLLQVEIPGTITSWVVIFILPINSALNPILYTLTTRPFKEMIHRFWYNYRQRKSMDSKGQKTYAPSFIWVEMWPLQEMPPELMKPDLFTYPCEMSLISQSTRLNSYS
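HEK293 cells stably expressing RXFP1, treated 30 min at 37C with compounds plus PDE4 inhibitor Ro 20174; cAMP measured by HTRF TR-FRET. Normalized to buffer and 29 nM porcine relaxin; EC50 by Hill fit.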
gsp antag: gsp mutant antagonism. 340,000 tested, 0.4% active. Potency, µM (doses to about 76.9 µM), most hits filed as inhibitors. AID 624288. gsp-mutant cells, cAMP HTRF, 30 min; calls by dose curve; cell line not stated here;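 note: intracellular cAMP measured with PDE inhibitor Ro 20-1724 present during compound exposure; nearly all actives have a fitted effect of over 65% in size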
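HTRF cAMP read-out (cAMP-d2 plus anti-cAMP antibody-K in lysis buffer, 30 min RT). Before lysis, cells are exposed to compounds with […] for 30 min at 37C in DPBS containing Ca/Mg, BSA and Tween 20.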
RXFP1 antag: blocks the human relaxin receptor RXFP1; activity change, negative = inhibition, % at 57.5 µM; Q9HBX9; HEK293-RXFP1, relaxin-stimulated cAMP HTRF, 30 min; stronger effect = lower value; 350,000 tested, 0.59% active;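 active = activity change of -60% or lower, but not beyond a set lower limit; inconclusive = change between -60% and -40%, or beyond the set limit; inactive = change above -40%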
TSHR antag: human thyrotropin receptor antagonism. TSHR-expressing cells, TSH-stimulated cAMP HTRF, 2 h; stronger effect = lower value. P16473. activity change, negative = inhibition, % at 11.5 µM. AID 504810. 330,000 tested, 0.2% active;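 active = activity change below a set negative limit, meaning inhibition stronger than a set level, cut at about -70% in these data; inconclusive = activity change between two set negative limits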
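Cell-based HTRF cAMP assay; TSHR cells + compound, TSH EC80 (4nM final), 2 h, 37 deg C. Lysis with anti-cAMP cryptate and cAMP-d2, 30 min RT, read 665/620 nm.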
gsp ag: activates gsp, the McCune-Albright syndrome mutation; Potency, µM (series often up to 76.9 µM), most hits filed as activators; 340,000 tested, 0.13% active; gsp mutant cells, cAMP HTRF, 30 min; active = well fitted activation curve with a large enough effect; inconclusive = small, poorly fitted or top-dose-only effect, or another doubt; inactive = no such curve, though single readings can be large or run the other way; cell line not stated here;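 note: phosphodiesterase inhibitor Ro 20-1724 added with compounds to block cAMP breakdown; nearly all actives have a fitted effect of over 60% in size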
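Cells in DMEM/10% FBS with G418 were pretreated with compounds in DMSO plus […] (300 uM stock) for 30 min at 37C. cAMP was measured by HTRF (cAMP-d2 plus anti-cAMP antibody-K) after 30 min at room temperature.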
Akt phos inh: blocks phosphorylation of Akt; Neuro2A IGF-stimulated pAkt S473 HTRF, 20 min; stronger effect = lower value; activity change, % for hits at 50 µM; 360,000 tested, 0.32% active; AID 651550; in the data active = activity change below about -80%; inconclusive = mostly about -51% to -80%
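Neuro2A cells (4,500/well, DMEM with 0.5% FBS) were treated with compound at a single 50 µM final concentration, stimulated with 6 nM IGF for 20 min at 37 °C, and lysed. Phospho-Akt Ser473 was read by HTRF as 665/615 ratio ×10^4.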
Of the large screens only hits and unclear results are named; the others gave an inactive call. Sampled rows, rich in hits. Any-hit rate of the full collection: about 1.3%.

CN(C)S(=O)(=O)c1ccc(C(=O)OCC(=O)Nc2cccnc2Cl)cc1	RXFP1 ag 14µM
O=C1CN(S(=O)(=O)c2cc(C(=O)O)ccc2Cl)c2ccccc2N1	TSHR antag -76 (no result: gsp antag)
Clc1ccccc1CN(Cc1ccco1)Cc1nnnn1C1CCCC1	gsp antag 20µM
COc1ccccc1N(C(C)=O)C1=C(Cl)C(=O)c2ccccc2C1=O	RXFP1 antag -86.6 (no result: RXFP1 ag, gsp antag, TSHR antag)
CC(C)C[C@H](NC(=O)c1nc[nH]c1C(=O)NCc1ccccc1)C(=O)OCc1ccccc1	none (no result: RXFP1 antag, gsp ag)
CCOC(=O)c1cc(NC(=O)CC(C)(C)CC(=O)O)ccc1N1CCCCC1	gsp antag 31.6µM
CC(c1nnnn1C(C)(C)C)N(Cc1cccnc1)Cc1ccccc1Cl (stereo unspecified)	gsp antag 39.8µM
Cc1ccccc1-c1nnn(Cc2cccc(S(=O)(=O)N3CCOCC3)c2)n1	gsp antag 35µM
CCCCOc1ccc(N(CC(=O)NCCOC)C(=O)CCC(=O)Nc2ccccn2)cc1	gsp antag 31.6µM
S=C(NCC1CCCO1)N1CCN(c2nc(-c3ccc(Cl)cc3)cs2)CC1 (stereo unspecified)	gsp antag 50.1µM
CCOC(=O)c1nnn(CC(=O)N2N=C(c3ccccc3)CC2c2ccccc2)c1C(=O)OCC (stereo unspecified)	Akt phos inh -83%
N#C/C=C1/NC(=O)c2ccccc2S1	Akt phos inh -110%
CSc1nc2sc3c(c2c(=S)[nH]1)CC(C)(C)OC3	RXFP1 ag inconclusive
O=C(Cc1ccc(-n2c(=S)[nH]c3ccccc3c2=O)cc1)N1CCN(c2ccccc2)CC1	RXFP1 antag inconclusive
Cc1nc(OCC(C)C)c2sc3nc4c(cc3c2n1)COC(C)(C)C4	RXFP1 antag -103
Cc1ccc(OCC(O)CN2CCOCC2)cc1 (stereo unspecified)	none
CCOC(=O)c1cnc2ccc(C)cc2c1Nc1ccc(N2CCOCC2)cc1	gsp antag inconclusive, RXFP1 antag -101
COc1ccc(OC)c(-c2c3c([nH]c(=S)c2C#N)CCCC3)c1	none
COc1ccccc1OCC(=O)N1CCC(c2nc3ccccc3o2)CC1	none (no result: gsp antag, TSHR antag, gsp ag, Akt phos inh)
CN(CC(=O)Nc1ccccc1Cl)C(=O)COC(=O)Cc1c(F)cccc1Cl	RXFP1 ag 13µM
C[C@@H](NCCCc1cccc(C(F)(F)F)c1)c1cccc2ccccc12	RXFP1 antag -68.2 (no result: RXFP1 ag, gsp antag, TSHR antag, gsp ag, Akt phos inh)
O=C(O)c1cccc(-c2ccc(/C=N/NC(=O)C3COc4ccccc4O3)o2)c1 (stereo unspecified)	none
Clc1cccc(-n2ncc3c(NC4CCCCCC4)ncnc32)c1	none (no result: gsp antag, TSHR antag, gsp ag, Akt phos inh)
COc1ccc(-n2nc(CCC(=O)N(C)O)cc2-c2ccc(Cl)cc2)cc1	none (no result: RXFP1 ag, gsp antag, TSHR antag, gsp ag, Akt phos inh)
O=c1cc(-c2c(F)c(F)c(F)c(F)c2F)oc2c(F)c(F)c(F)c(F)c12	TSHR antag -76 (no result: gsp antag, RXFP1 antag, gsp ag, Akt phos inh)
Cc1ccc(S(=O)(=O)c2c(C(=O)c3ccccc3)cnc3cc4c(cc23)OCCO4)cc1	TSHR antag -83
Cn1c(=O)c2ncn(CC(=O)Nc3ccc4c5c(cccc35)CC4)c2n(C)c1=O	gsp ag 32µM
CCOC(=O)Cc1nnc(NC(=O)c2ccco2)s1	Akt phos inh -122%
CN1c2ccccc2C(O)=C(C(=S)Nc2ccc(Cl)cc2)S1(=O)=O	gsp antag 28µM
NC(=S)N/N=C1\CC(c2ccc3c(c2)OCCCO3)Oc2ccc(F)cc21 (stereo unspecified)	RXFP1 antag -61
CC[C@@H]([C@H](C)O)n1ncn(-c2ccc(N3CCN(c4ccc(OC[C@@H]5CO[C@@](Cn6cncn6)(c6ccc(F)cc6F)C5)cc4)CC3)cc2)c1=O	none (no result: RXFP1 ag, gsp antag, TSHR antag, gsp ag, Akt phos inh)
O=c1[nH]cnc2c1c(-c1ccccc1)cn2-c1ccccc1	RXFP1 antag -75 (no result: Akt phos inh)
COc1c2c(c(OC)c3ccccc13)[C@]1(OC2)O[C@H](CCO)C[C@H](O)[C@H]1O	none (no result: RXFP1 ag, gsp antag, RXFP1 antag, TSHR antag, gsp ag)
CCc1ccc2c(c1)/C(=C/C(=O)c1cccs1)C(=O)N2	RXFP1 antag -92
CCOC(=O)[C@@H]1[C@H]2COc3ccc(Br)cc3[C@H]2N2C(=O)N(c3cccc(F)c3)C(=O)[C@]12C	none (no result: RXFP1 antag)
CCN(CC)c1ccc2c(-c3ccc(S(=O)(=O)O)cc3S(=O)(=O)[O-])c3ccc(=[N+](CC)CC)cc-3oc2c1	RXFP1 ag 28.2µM
O=C(NCCCN1CCCC1=O)c1cccc(S(=O)(=O)N2CCN(c3ccc(F)cc3)CC2)c1	none
CCc1ccc(-n2c(=O)c3ccc(C(=O)NCCc4ccccc4)cc3n(CC(N)=O)c2=O)cc1	none
COC(=O)c1[nH]c2ccc(Br)cc2c1NC(=O)CN1CCN(C2CCCCC2)CC1	RXFP1 antag -63
COc1ccc(CCNC(=O)CCCn2nc(C)n3ccnc3c2=O)cc1OC	RXFP1 ag inconclusive, gsp ag inconclusive
COc1cccc(OC)c1NC(=O)Cn1nc(C)c2ccccc2c1=O	none
Cc1cc(C)cc(Oc2ccc(NC(=O)C3CC=CCC3C(=O)O)cc2)c1 (stereo unspecified)	none
CCN(CC(=O)NCc1ccc(Cl)cc1)C(=O)c1ccc(C#N)cc1	none
COc1cccc(C2c3c(-c4ccccc4O)n[nH]c3C(=O)N2Cc2ccco2)c1 (stereo unspecified)	none
CC(=O)c1c(C)[nH]c(C(=O)OCC(=O)Nc2ccc(Cl)c(S(=O)(=O)N(C)C)c2)c1C	gsp antag 39.8µM
COc1cc(NC(=O)CCc2nnc3ccc(N4CCN(c5cccc(OC)c5)CC4)nn23)cc(OC)c1	RXFP1 ag 16µM, gsp ag inconclusive
O=C(/C=C/c1ccc(F)cc1)c1cc(Br)ccc1O	none
O=C(CCNC(=O)c1ccccc1)N=Nc1c(O)[nH]c2ccccc12	none (no result: gsp antag, RXFP1 antag, gsp ag, Akt phos inh)
CN1C(=O)/C(=C/c2cccc(Cl)c2)Sc2ccc(C(=O)N3CCCC3)cc21	gsp antag 8.91µM
COc1cccc(C(=O)NC2CC(C)(C)Cc3c2cnn3-c2cccc(F)c2)c1OC (stereo unspecified)	none
CCOC(=O)CCCCC(=O)c1[nH]c(=O)[nH]c1CSc1nnc2c3cc(Br)ccc3n(C)c2n1	RXFP1 ag 14.1µM (no result: gsp antag, RXFP1 antag, gsp ag, Akt phos inh)
Cc1nn(C(C)C)c(C)c1CN1CCC(C(=O)Nc2cccc(-c3cccc(F)c3)c2)CC1	RXFP1 antag -82.0
COCc1ccc(CN2CCCC(C(=O)Nc3ccccc3-c3ccc(OC)cc3)C2)o1 (stereo unspecified)	none
COc1ccc(CC(=O)N/N=C/c2cccnc2)cc1OC	RXFP1 ag 32µM
